Screening data: PubChem, National Center for Advancing Translational Sciences (NCATS)
Rows were chosen to be rich in hits. Some 7.5% of all compounds tested hit in one or more screens of this group.
Rab9 promoter act = activates the Rab9 promoter. Huh7 Rab9 promoter-luciferase reporter, luminescence, 24 h. Potency, µM (titrated, usually from 9.22 µM), without a hit: top-dose activation, negative = inhibition, actives largely listed as activators. 320,000 tested, 2.8% active. AID 485297; note: % of control where 0% means no effect; nearly all actives have a fitted effect of over 60% in size
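Stable Rab9-luc Huh7, 1500 cells/well, 2 h settle; cmpd in DMSO, 24 h, 37 °C/5% CO2; luciferase reagent 10 min RT; luminescence.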
NPC1 prom act = NPC1 promoter activation. Huh7 NPC1 promoter luciferase reporter, 24 h. AID 485313. 320,000 tested, 2.4% active. Potency, µM (doses to about 9.22 µM), for inactives: top-dose activation, hits mostly activators; note: % of control where 0% means no effect; nearly all actives have a fitted effect of over 60% in size
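Luciferase expression driven by the NPC1 promoter was measured in stably transfected Huh7 cells after a 24 h compound incubation, using a luciferase reagent and a luminescence read.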
FLuc modulator = inhibits or activates purified firefly luciferase, miR-21 counter-screen. 360,000 tested, 6.9% active. purified FLuc, Km substrates, luminescence inhibition. Potency, µM (titrated, usually from 57.5 µM), inactives show top-dose activity change, negative = inhibition, actives largely listed as inhibitors. P08659;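 note: plate controls were vehicle for no effect and reference inhibitor for full effect; nearly all actives have a fitted effect of over 55% in size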
Target sequence (P08659 whole entry, looked up): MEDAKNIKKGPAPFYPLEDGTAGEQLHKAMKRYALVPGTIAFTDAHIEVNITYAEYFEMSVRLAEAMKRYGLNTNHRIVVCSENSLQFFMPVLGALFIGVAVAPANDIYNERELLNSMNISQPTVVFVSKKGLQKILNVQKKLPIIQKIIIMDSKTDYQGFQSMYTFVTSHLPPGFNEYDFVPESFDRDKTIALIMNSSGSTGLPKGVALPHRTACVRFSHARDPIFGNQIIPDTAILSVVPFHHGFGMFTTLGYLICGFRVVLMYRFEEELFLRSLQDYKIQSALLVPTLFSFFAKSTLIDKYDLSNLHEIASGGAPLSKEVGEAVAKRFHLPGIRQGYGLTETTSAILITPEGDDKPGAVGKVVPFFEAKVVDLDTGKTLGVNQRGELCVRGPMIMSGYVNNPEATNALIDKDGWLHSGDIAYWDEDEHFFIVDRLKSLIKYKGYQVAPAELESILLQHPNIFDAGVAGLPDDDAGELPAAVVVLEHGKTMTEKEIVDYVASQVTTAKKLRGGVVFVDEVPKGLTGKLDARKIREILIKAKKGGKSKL
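Purified P. pyralis luciferase, 10 nM final, with Km-level 10 uM D-luciferin and 10 uM ATP in 50 mM Tris acetate pH 7.5, 10 mM Mg acetate, 0.01% Tween-20, 0.05% BSA; 6-point qHTS titration about 60 µM downward; luminescence read.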
SMN2 splice up = SMN2 splice variant enhancement | AID 1458 | Potency, µM (highest dose often 46.1 µM), for inactives: top-dose activity change, positive = activation, usual class: activators | HEK293 SMN2-luciferase splicing reporter, luminescence, 30-36 h | 210,000 tested, 2.8% active; note: % of control where 0% means no effect; nearly all actives have a fitted effect of over 55% in size
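HEK293 cells carry an SMN2 minigene-luciferase reporter in which exon 7 inclusion puts luciferase in frame. Cells were seeded at 2000 cells/well, attached for 10-12 hours, then exposed to compounds for 30-36 hours at 37C before ONE-Glo luminescence.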
ELG1 genotoxic = induces genotoxicity in HEK293T cells with luciferase-tagged ELG1; HEK293T ELG1-luciferase reporter, luminescence, 16 h; Potency, µM (top dose mostly 46 µM), for inactives: at the highest dose activity change, positive = activation, most hits filed as activators; 330,000 tested, 1.3% active; note: % of control where 0% means no effect; nearly all actives have a fitted effect of over 60% in size
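Quantitative HTS format in 1536-well plates. HEK293T ELG1-luciferase reporter cells receive test compound and are incubated 16 hr at 37 °C, 5% CO2; ONE-Glo added, 30 min room temperature, then luminescence read.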
* marks the source's active call; other numbers are inactive results; [ ] = another dose, or the depositor's remark. Calls come from the whole dose curve; as a rule, active = well fitted curve in the direction sought with a large enough effect; inconclusive = small, poorly fitted or top-dose-only effect, or another doubt; inactive = no such curve, though single readings can be large; an effect the other way counts as inactive or inconclusive. Potency is the fitted concentration of half-maximal effect.

How did c1ccc(Cc2nnc(-c3ccccc3)o2)cc1 do in these assays?
Rab9 promoter act: inconclusive; NPC1 prom act: inconclusive; FLuc modulator: 23.9µM*; SMN2 splice up: inconclusive; ELG1 genotoxic: 3.26µM*

Results for COc1ccc(C(=O)NCCN2CCOCC2)cc1S(=O)(=O)Nc1ccc(C)cc1 ?
Rab9 promoter act: 1.0%; NPC1 prom act: -3.0%; ELG1 genotoxic: 0.0%

What do the screens show for `COc1ccc(NC(=O)Nc2ccc(Br)cn2)cc1OC`?
Rab9 promoter act: 3.2%; NPC1 prom act: 1.2%; FLuc modulator: inconclusive; SMN2 splice up: -2.1%; ELG1 genotoxic: 14.4%

How did O=C(Nc1ccc(Br)cn1)c1cccc(C(=O)Nc2ccc(Br)cn2)c1 do in these assays?
Rab9 promoter act: 0.562µM*; NPC1 prom act: 2µM*; FLuc modulator: 3.01µM*; ELG1 genotoxic: 20.6µM*

What do the screens show for `COc1ccc(NC(=O)CN(C)C(=O)c2cc(-c3ccccc3)nc3ccccc23)cc1`?
Rab9 promoter act: 0.4%; NPC1 prom act: -1.7%; FLuc modulator: inconclusive; ELG1 genotoxic: -31.7%

How did O=C(N/C=C/c1ccco1)Nc1cccc(Cl)c1 do in these assays?
Rab9 promoter act: 19.2%; NPC1 prom act: 16.3%; FLuc modulator: 26.9µM*; ELG1 genotoxic: -0.8%

How did Cc1ccc(C)n1-c1ccc(-c2ccn[nH]2)cc1 do in these assays?
Rab9 promoter act: inconclusive; NPC1 prom act: inconclusive; FLuc modulator: 12µM*; SMN2 splice up: 12.6µM*; ELG1 genotoxic: inconclusive

Results for COc1ccc2[nH]c(C)c(CCNS(=O)(=O)c3cc(F)ccc3OC)c2c1 ?
FLuc modulator: -1.1%; SMN2 splice up: 11.2%

How did COc1ccc2nc3sc(C(=O)NCc4cccs4)c(N)c3cc2c1 do in these assays?
Rab9 promoter act: 3.98µM*; NPC1 prom act: 3.55µM*; FLuc modulator: 0.757µM*; SMN2 splice up: 3.55µM*; ELG1 genotoxic: inconclusive

What do the screens show for `CCSc1nc(N)nc(-c2cccs2)c1C#N`?
Rab9 promoter act: 23.3%; NPC1 prom act: 25.7%; FLuc modulator: inconclusive; SMN2 splice up: inconclusive; ELG1 genotoxic: 20.6µM*

Results for CCCSc1ncnc2c1oc1ccccc12 ?
Rab9 promoter act: 16.1%; NPC1 prom act: 3.0%; FLuc modulator: 15.1µM*; SMN2 splice up: -1.6%; ELG1 genotoxic: 17.3%

Results for c1ccc(Sc2ncnc3c2oc2ccccc23)nc1 ?
Rab9 promoter act: inconclusive; NPC1 prom act: inconclusive; FLuc modulator: 21.3µM*; SMN2 splice up: 45.9%; ELG1 genotoxic: inconclusive

How did CC(C)Oc1cccc(C(=O)NC2=NCCS2)c1 do in these assays?
Rab9 promoter act: 3.98µM*; NPC1 prom act: 3.16µM*; FLuc modulator: 19µM*; SMN2 splice up: 5.01µM*; ELG1 genotoxic: -17.3%

What do the screens show for `CN(Cc1ccccc1)C(=O)[C@H]1CCC(=O)N1Cc1ccco1`?
Rab9 promoter act: -0.4%; NPC1 prom act: 1.5%; FLuc modulator: -0.4%; SMN2 splice up: -8.8%; ELG1 genotoxic: -2.0%

What do the screens show for `O=C(N/N=C/C=C/c1ccccc1)c1n[nH]c2c1CCC2`?
Rab9 promoter act: -1.6%; NPC1 prom act: 2.0%; FLuc modulator: -5.0%; SMN2 splice up: -4.8%; ELG1 genotoxic: inconclusive

What do the screens show for `C/C(=N\NC(=O)C(N)=O)c1cccc(C(F)(F)F)c1`?
Rab9 promoter act: 6.0%; NPC1 prom act: -0.1%; FLuc modulator: -5.1%; SMN2 splice up: 1.0%; ELG1 genotoxic: 0.5%

How did CN(/N=C/c1cccnc1)c1cnc2ccccc2n1 do in these assays?
Rab9 promoter act: 2.82µM*; NPC1 prom act: inconclusive; FLuc modulator: 5.36µM*; SMN2 splice up: 11.2µM*; ELG1 genotoxic: inconclusive

Results for COc1ccc(NC(=O)CSc2nnc(C3CCCCC3)o2)c(OC)c1 ?
Rab9 promoter act: -2.8%; NPC1 prom act: 0.0%; FLuc modulator: -1.1%; SMN2 splice up: 7.8%; ELG1 genotoxic: -1.1%

What do the screens show for `COc1ccc(C(=O)N/N=C/c2c[nH]c3ccccc23)cc1`?
Rab9 promoter act: 25.9%; NPC1 prom act: inconclusive; FLuc modulator: 13.5µM*; ELG1 genotoxic: 3.4%

Results for CN(C(=O)CSc1nc2c(c(=O)[nH]1)CCCC2)c1ccccc1 ?
FLuc modulator: -0.7%
